# Reference: paper PMC5540273 (PLoS ONE, 2017)
# Read-outs that look alike come from different tables or passages of the source.
# What was measured:
# Settings in all cases: n = 1
# ANKK1 = test system: ANKK1
# ARK5 = test system: T1, ARK5
# T1 construct: gene NUAK1
# ASK1 = test system: T2, ASK1
# T2 construct: gene MAP3K5
# ASK2 = test system: T3, ASK2
# T3 construct: gene MAP3K6
# AURKA = test system: AURKA
# AURKB = test system: AURKB
# AURKC = test system: AURKC
# AXL = test system: AXL
# BIKE = test system: T4, BIKE
# T4 construct: gene BMP2K
# BLK = test system: BLK
# [1] = concentration: 1 μM, replicates: in singlicate
# 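Note: KINOMEscan kinase panel screen.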
SMILES,%Inh (ANKK1; [1]) [%],%Inh (ARK5; [1]) [%],%Inh (ASK1; [1]) [%],%Inh (ASK2; [1]) [%],%Inh (AURKA; [1]) [%],%Inh (AURKB; [1]) [%],%Inh (AURKC; [1]) [%],%Inh (AXL; [1]) [%],%Inh (BIKE; [1]) [%],%Inh (BLK; [1]) [%],%Inh (ANKK1; 1 µM) [%],%Inh (ARK5; 1 µM) [%],%Inh (ASK1; 1 µM) [%],%Inh (ASK2; 1 µM) [%],%Inh (AURKA; 1 µM) [%],%Inh (AURKB; 1 µM) [%],%Inh (AURKC; 1 µM) [%],%Inh (AXL; 1 µM) [%],%Inh (BIKE; 1 µM) [%],%Inh (BLK; 1 µM) [%]
CCCc1ccc(S(=O)(=O)NC2CCN(c3ccnc(Nc4ccc(F)cc4)n3)C2)cc1 (centres unmarked) [GSK1379715],0,0,2,0,0,29,5,12,0,0,,,,,,,,,,
Cl.O=C(Nc1cccc(-c2nn3ncccc3c2-c2ccnc(Nc3cccnc3)n2)c1)c1c(F)cccc1F [GSK312879],16,0,0,13,0,24,19,11,31,2,,,,,,,,,,
CC1=C(C(=O)Nc2cc3cn[nH]c3cc2F)C(c2ccc(C(F)(F)F)cc2)CC(=O)N1 (centres unmarked) [GSK429286],0,7,0,24,23,1,46,0,19,42,,,,,,,,,,
O=C(O)COc1ncnc2cc(-c3ccc4[nH]ncc4c3)sc12,12,0,0,0,45,28,0,21,0,1,,,,,,,,,,
COc1ccc(Nc2nccc(-c3cccc(NC(=O)c4cc5cc(F)ccc5[nH]4)c3)n2)cc1 [GSK1229782],0,28,0,0,16,0,66,9,57,41,,,,,,,,,,
Cc1ccc(NC(=O)Nc2cccc(C(F)(F)F)c2)cc1 [GSK955403],,,,,,,,,,,0,0,20,0,0,0,19,0,4,0
Fc1cc(Cl)ccc1Nc1ccnc2cc(I)ccc12 [GW551191],5,3,0,0,0,28,41,0,16,38,,,,,,,,,,
Cc1csc(-c2nc(Nc3ccncc3)c3ccccc3n2)n1 [GW869640],18,0,11,37,41,45,1,0,0,5,,,,,,,,,,
CC(=O)Nc1nc2cnc(Nc3cc(NC(=O)c4cccc(CCC#N)c4)ccc3C)nc2s1,0,7,0,16,12,18,7,0,10,0,,,,,,,,,,
COc1cc2nccc(Nc3ccc(NC(=O)c4ccc(C)cc4)c(O)c3)c2cc1OC.Cl [GW440132],0,0,0,0,7,50,57,0,7,95.5,,,,,,,,,,
Fc1cc(Cl)ccc1Nc1ccnc2cc(-c3ccc(CN4CCCCC4)o3)ccc12 [GW560116],0,0,0,0,95.7,0,0,0,0,55,,,,,,,,,,
COc1ccc(Nc2nccc(NCCNC(=O)Nc3ccccc3F)n2)cc1 [GSK1379901],22,23,0,4,12,36,28,0,12,0,,,,,,,,,,
C[C@@H]1CCCCN1c1cc(-c2ccc3c(N)n[nH]c3c2)nc(N)n1 [GSK2258759],17,0,0,0,82,0,14,0,26,0,,,,,,,,,,
O=S(=O)(c1ccc(-c2ccnc3[nH]ccc23)cc1)N1CCCC1 [GSK846226],0,0,3,14,13,20,60,46,87,0,,,,,,,,,,
Cl.Oc1ccc(-c2nc(-c3ccccc3)[nH]c2-c2ccncc2)cc1 [SB-428218],10,62,24,0,0,32,0,0,0,58,,,,,,,,,,
O=C1NC(=O)C(N2CCc3ccccc32)=C1c1ccccc1Cl [SB-373598],18,10,7,13,0,10,3,0,18,7,,,,,,,,,,
COc1cc2ncn(-c3cc(OCC4CCCO4)c(C(N)=O)s3)c2cc1OC (centres unmarked) [GSK204607],0,17,7,0,0,1,80,0,72,0,,,,,,,,,,
